The panel holds about 83,000 compounds, 20% with a hit somewhere; the sample as a whole holds those more often.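 Method: cells in 96-well plates; compound added at one concentration; 48 h incubation; percent growth measured; values under 10 scored active.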 Values without a mark were called inactive. Calls of active or inactive are those of the source.
Legend:
Test in all cases: NCI-60 one-dose screen, 48 h (100 = growth as untreated, 0 = no growth, -100 = all killed)
Conditions in all cases: 10 µM unless noted
[1] = tested on: HCT-15 colon
[2] = tested on: HT29 colon
[3] = tested on: SNB-75 CNS
[4] = tested on: SNB-19 CNS
[5] = tested on: PC-3 prostate
[6] = tested on: SK-MEL-5 melanoma
[7] = tested on: UACC-62 melanoma
[8] = tested on: LOX IMVI melanoma
[9] = tested on: SK-MEL-28 melanoma
[10] = tested on: SK-MEL-2 melanoma
[11] = tested on: SN12C renal
[12] = tested on: UO-31 renal
[13] = tested on: TK-10 renal
[14] = tested on: ACHN renal
[15] = tested on: CAKI-1 renal
[16] = tested on: A498 renal
[17] = tested on: CCRF-CEM leukemia
[18] = tested on: MOLT-4 leukemia
[19] = tested on: U251 CNS
[20] = tested on: EKVX NSCLC

Cc1nc2cc(Nc3nc(Nc4ccc(F)cc4)nc(-c4cccs4)n3)ccc2n1Cc1ccccc1
growth [1]: 30.3% | growth [2]: 20.5% | growth [3]: 52.2% | growth [4]: 66.7% | growth [5]: 29.4% | growth [6]: 76.5% | growth [7]: 61.5% | growth [8]: 64.8% | growth [9]: 74.3% | growth [10]: 72.9% | growth [11]: 70.3% | growth [12]: 36.5% | growth [13]: 62.7% | growth [14]: 45.6% | growth [15]: 70.2% | growth [16]: 56% | growth [17]: 27.2% | growth [18]: 23.5%

CC(C)(C)CC(C)(C)N(CSc1ccc(Cl)cc1)CSc1ccc(Cl)cc1
growth [1]: 53.3% | growth [2]: 57.7% | growth [3]: 49.6% | growth [4]: 67.5% | growth [5]: 2.25% (active) | growth [6]: 54.2% | growth [7]: 57.9% | growth [8]: -34.6% (active) | growth [9]: 76.7% | growth [10]: 74.4% | growth [11]: 16.6% | growth [12]: 25.5% | growth [13]: 76.5% | growth [14]: 63.8% | growth [15]: 24.9% | growth [16]: -7.24% (active) | growth [17]: -19.8% (active) | growth [18]: -34.5% (active)

O=C1/C(=C/c2ccc(F)cc2)CN(Cc2cn(CCNc3ccnc4cc(Cl)ccc34)nn2)C/C1=C\c1ccc(F)cc1
growth [1]: -60.5% (active) | growth [2]: -79.2% (active) | growth [3]: 50% | growth [4]: -74.4% (active) | growth [19]: -91.4% (active) | growth [6]: -100% (active) | growth [8]: -93.8% (active) | growth [9]: -79.7% (active) | growth [10]: -63.7% (active) | growth [11]: -75% (active) | growth [12]: -95.8% (active) | growth [13]: -20.3% (active) | growth [14]: -100% (active) | growth [15]: 1.43% (active) | growth [16]: -79.3% (active) | growth [18]: -18.4% (active)

O=C(COc1cccc(/C=C2\COc3ccccc3C2=O)c1)c1ccccc1
growth [1]: 33.1% | growth [2]: 41.2% | growth [3]: 71% | growth [4]: 100% | growth [19]: 60.9% | growth [6]: 47.7% | growth [7]: 59.4% | growth [8]: 23.7% | growth [9]: 97.2% | growth [10]: 70.7% | growth [20]: 84% | growth [11]: 84.9% | growth [12]: 75.1% | growth [13]: 92.2% | growth [14]: 86.8% | growth [15]: 53.2% | growth [16]: 86.9% | growth [17]: -32.7% (active) | growth [18]: -21.9% (active)

COc1ccc(OC)c2ncccc12
growth [1]: 96.3% | growth [2]: 97.4% | growth [3]: 88.6% | growth [4]: 110% | growth [5]: 92% | growth [6]: 102% | growth [7]: 114% | growth [8]: 95.6% | growth [9]: 117% | growth [10]: 87.5% | growth [11]: 101% | growth [12]: 64.4% | growth [13]: 108% | growth [14]: 94.7% | growth [15]: 95.7% | growth [16]: 101% | growth [17]: 92.4% | growth [18]: 93.1%

Cc1nc2cc(Nc3nc(NCCN)nc(Nc4ccc(F)cc4)n3)ccc2n1Cc1ccccc1
growth [1]: 100% | growth [2]: 35.1% | growth [3]: 84.2% | growth [4]: 91.6% | growth [19]: 77.4% | growth [6]: 86.6% | growth [8]: 58.2% | growth [9]: 107% | growth [10]: 90.5% | growth [11]: 85.1% | growth [12]: 89.3% | growth [13]: 101% | growth [14]: 96.8% | growth [15]: 94.2% | growth [16]: 67.4% | growth [17]: -13.7% (active) | growth [18]: -14.4% (active)

O=[N+]([O-])c1cc2c(cc1Br)C1C(C3C2C(Cl)(Cl)C(Cl)=C(Cl)C3(Cl)Cl)C(Cl)(Cl)C(Cl)=C(Cl)C1(Cl)Cl (stereo unspecified)
growth [1]: 103% | growth [2]: 102% | growth [3]: 85.8% | growth [4]: 106% | growth [5]: 85.1% | growth [6]: 102% | growth [7]: 87.1% | growth [8]: 91.9% | growth [9]: 102% | growth [11]: 98.7% | growth [12]: 74.4% | growth [13]: 103% | growth [14]: 102% | growth [15]: 91.4% | growth [16]: 111% | growth [17]: 86.5% | growth [18]: 95.1%

C(=C\c1ccccc1)/CN1CCN(C(c2ccccc2)c2ccccc2)CC1
growth [1]: 80.9% | growth [2]: 83.1% | growth [3]: 85.4% | growth [4]: 96.3% | growth [5]: 77.5% | growth [6]: 95.5% | growth [7]: 96.9% | growth [8]: 99.7% | growth [9]: 91.9% | growth [10]: 104% | growth [11]: 90.4% | growth [12]: 70.5% | growth [13]: 110% | growth [14]: 95.1% | growth [16]: 69.5% | growth [17]: 94.4% | growth [18]: 90.2%

O=C(Nc1ccc(F)cc1)c1ccc(C(=O)Nc2ccc(F)cc2)cc1
growth [1]: 89.1% | growth [2]: 97.7% | growth [3]: 84.1% | growth [4]: 106% | growth [5]: 99.6% | growth [6]: 99.9% | growth [7]: 107% | growth [8]: 103% | growth [9]: 98.6% | growth [10]: 105% | growth [11]: 102% | growth [12]: 87.8% | growth [13]: 108% | growth [14]: 99.8% | growth [15]: 94.2% | growth [16]: 90.4% | growth [17]: 102% | growth [18]: 94.4%

COc1ccc(-n2ncc3c4nc(OC)c(S(=O)(=O)c5ccccc5)cc4ccc32)cc1
growth [1]: 77.6% | growth [2]: 70.3% | growth [3]: 6.98% (active) | growth [4]: 64.9% | growth [5]: 79.4% | growth [6]: 90.4% | growth [7]: 59.9% | growth [8]: 86.1% | growth [9]: 71.6% | growth [10]: 65.9% | growth [11]: 93% | growth [12]: 76.4% | growth [13]: 88.2% | growth [14]: 44.2% | growth [15]: 88.7% | growth [16]: 43.3% | growth [17]: 103% | growth [18]: 98.4%

COc1nc2c(cc1S(=O)(=O)c1ccccc1)CCc1c-2cnn1-c1ccccc1Cl
growth [1]: 51.5% | growth [2]: 36.9% | growth [3]: 50.9% | growth [4]: 64.5% | growth [5]: 35.9% | growth [6]: 68% | growth [7]: 60% | growth [8]: 78% | growth [9]: 85.2% | growth [10]: 92.2% | growth [11]: 59% | growth [12]: 40.2% | growth [13]: 42.2% | growth [14]: 62.5% | growth [15]: 49.9% | growth [16]: -1.8% (active) | growth [17]: 60.8% | growth [18]: 42.9%

Cc1ccc2c(N/N=C\c3ccco3)cc(C)nc2n1
growth [1]: 36.6% | growth [2]: 26.6% | growth [3]: 85.5% | growth [4]: 87.4% | growth [5]: 70.5% | growth [6]: 94.8% | growth [7]: 51.1% | growth [8]: 46.5% | growth [9]: 80.5% | growth [10]: 114% | growth [11]: 77.2% | growth [12]: 35.1% | growth [13]: 93.8% | growth [14]: 39.5% | growth [15]: 66% | growth [16]: 50.3% | growth [17]: 5.24% (active) | growth [18]: 37%

Cc1nn(-c2ccccc2)c2nc3nc4c(c(N)c3c(-c3ccc(Cl)cc3)c12)CCC4
growth [1]: 76.5% | growth [2]: 55.2% | growth [3]: 86.2% | growth [4]: 111% | growth [5]: 88.2% | growth [6]: 99.4% | growth [7]: 102% | growth [8]: 62.5% | growth [9]: 96.9% | growth [10]: 96.8% | growth [11]: 105% | growth [13]: 105% | growth [14]: 51.1% | growth [15]: 93.1% | growth [16]: 92.4% | growth [17]: 21.7% | growth [18]: 90.4%

FC(F)(F)c1cc(CNc2nc(Cl)ncc2Br)cc(C(F)(F)F)c1
growth [1]: 79.7% | growth [2]: 98.4% | growth [3]: 66.6% | growth [4]: 107% | growth [5]: 80.2% | growth [6]: 95.4% | growth [7]: 77.2% | growth [8]: 98.4% | growth [9]: 94% | growth [10]: 83.6% | growth [11]: 89.3% | growth [12]: 67.1% | growth [13]: 94% | growth [14]: 94.5% | growth [15]: 76.5% | growth [16]: 80.2% | growth [17]: 81.4% | growth [18]: 82.4%

COc1ccc(-c2c3c(N)c4c(nc3nc3c2c(C)nn3-c2ccccc2)CCCC4)cc1
growth [1]: 68.2% | growth [2]: 21.1% | growth [3]: 78.6% | growth [4]: 103% | growth [5]: 64.9% | growth [6]: 90.9% | growth [7]: 92.9% | growth [8]: 92.6% | growth [9]: 96.9% | growth [10]: 101% | growth [11]: 93.4% | growth [12]: 68.9% | growth [13]: 86.8% | growth [14]: 77.4% | growth [15]: 83.9% | growth [16]: 78.7% | growth [17]: 23.2% | growth [18]: 23.6%

Brc1ccc(SCN(CSc2ccc(Br)cc2)Cc2ccccc2)cc1
growth [1]: 78.8% | growth [2]: 78.9% | growth [3]: 66.4% | growth [4]: 84.2% | growth [5]: 26.4% | growth [6]: 91.2% | growth [7]: 92% | growth [8]: -15.5% (active) | growth [9]: 101% | growth [10]: 94.6% | growth [11]: 27.3% | growth [12]: 39% | growth [13]: 113% | growth [14]: 87.3% | growth [15]: 73% | growth [16]: 56.3% | growth [17]: 4.88% (active) | growth [18]: 17%

Cc1nc2cc(Nc3nc(N4CCCCC4)nc(N4CCOCC4)n3)ccc2n1Cc1ccccc1
growth [1]: 21.3% | growth [2]: -8.67% (active) | growth [3]: -12.7% (active) | growth [4]: 65.3% | growth [5]: 47.1% | growth [6]: 54.9% | growth [7]: 32.1% | growth [8]: 1.44% (active) | growth [9]: 46.6% | growth [10]: 19% | growth [11]: 52.2% | growth [12]: 1.61% (active) | growth [13]: -32.9% (active) | growth [14]: -41.4% (active) | growth [15]: 63.3% | growth [16]: 38.8% | growth [17]: 62.2% | growth [18]: 36.4%

— PubChem BioAssay (NCI)
